# Measured values reported in the supplement of paper PMC8728848.
# Shown is part of a subset that was picked to be rich in the strongest signals.
# Assays:
# Test in all cases: glycan array binding signal (z-score within array); higher = stronger binding
# Details in all cases: glycan notation: IUPAC condensed, linker removed
# [1] = target: Fuc(a1-2)Gal(b1-3)GalNAc(b1-4)[Neu5Ac(a2-3)]Gal(b1-4)Glc
# In short: (§1)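 Glycan array data came from 3228 arrays in the Consortium for Functional Glycomics database, and only arrays with an available protein sequence were kept. Glycan names were put into IUPAC-condensed notation, and columns mapping to the same glycan were averaged. The binding signal is a within-array Z-score, averaged across arrays of one protein sequence run at different concentrations or buffers and across linkers. A negative Z-score can be read as non-binding.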
# Fuc(a1-2)Gal(b1-4)Glc = target: Fuc(a1-2)Gal(b1-4)Glc
# In short: as §1
# Fuc(a1-2)Gal(b1-4)Glc6S = target: Fuc(a1-2)Gal(b1-4)Glc6S
# In short: as §1
# Fuc(a1-2)Gal(b1-4)GlcNAc = target: Fuc(a1-2)Gal(b1-4)GlcNAc
# In short: as §1
# [2] = target: Fuc(a1-2)Gal(b1-4)GlcNAc6S
# In short: as §1
# Fuc(a1-2)Gal6S(b1-4)Glc = target: Fuc(a1-2)Gal6S(b1-4)Glc
# In short: as §1
# [3] = target: Fuc(a1-2)Gal6S(b1-4)Glc6S
# In short: as §1
# [4] = target: Fuc(a1-2)[Gal(a1-4)]Gal(b1-4)GlcNAc
# In short: as §1
# [5] = target: Fuc(a1-2)[GalNAc(a1-3)]Gal(b1-4)GlcNAc
# In short: as §1
# [6] = target: Fuc(a1-2)[GalNAc(a1-4)]Gal(b1-4)GlcNAc
# In short: as §1
# Gal(a1-3)Gal(b1-3)GlcNAc = target: Gal(a1-3)Gal(b1-3)GlcNAc
# In short: as §1
# Gal(a1-3)Gal(b1-4)Glc = target: Gal(a1-3)Gal(b1-4)Glc
# In short: as §1
# Gal(a1-3)Gal(b1-4)GlcNAc = target: Gal(a1-3)Gal(b1-4)GlcNAc
# In short: as §1
# [7] = target: Gal(a1-4)Gal(b1-3)GlcNAc(b1-2)Man(a1-3)[Gal(a1-4)Gal(b1-3)GlcNAc(b1-2)Man(a1-6)]Man(b1-4)GlcNAc(b1-4)GlcNAc
# In short: as §1
# Gal(a1-4)Gal(b1-4)GlcNAc = target: Gal(a1-4)Gal(b1-4)GlcNAc
# In short: as §1
# Gal(a1-4)GlcNAc = target: Gal(a1-4)GlcNAc
# In short: as §1
# [8] = target: Gal(b1-4)GlcNAc(b1-2)[Gal(b1-4)GlcNAc(b1-4)]Man(a1-3)[Gal(b1-4)GlcNAc(b1-2)[Gal(b1-4)GlcNAc(b1-6)]Man(a1-6)]Man(b1-4)GlcNAc(b1-4)GlcNAc
# In short: as §1
# Gal3S6S(b1-4)GlcNAc6S = target: Gal3S6S(b1-4)GlcNAc6S
# In short: as §1
# Gal6S(b1-4)GlcNAc = target: Gal6S(b1-4)GlcNAc
# In short: as §1
# [9] = target: GalNAc(a1-3)Fuc(a1-2)Gal(b1-4)GlcNAc(b1-3)[GalNAc(a1-3)Fuc(a1-2)Gal(b1-4)GlcNAc(b1-6)]GalNAc
# In short: as §1
# GalNAc(b1-3)Gal = target: GalNAc(b1-3)Gal
# In short: as §1
# [10] = target: Glc(a1-6)Glc(a1-6)Glc(a1-6)Glc
# In short: as §1
# Glc(b1-4)Glc = target: Glc(b1-4)Glc
# In short: as §1
# Glc(b1-6)Glc = target: Glc(b1-6)Glc
# In short: as §1
# [11] = target: GlcNAc(a1-4)Gal(b1-4)GalNAc
# In short: as §1
# [12] = target: GlcNAc(a1-6)Gal(b1-4)GlcNAc
# In short: as §1
# [13] = target: GlcNAc(b1-2)[GlcNAc(b1-6)]Man(a1-6)[GlcNAc(b1-2)Man(a1-3)]Man(b1-4)GlcNAc(b1-4)GlcNAc
# In short: as §1
# Kdn(a2-3)Gal(b1-4)GlcNAc = target: Kdn(a2-3)Gal(b1-4)GlcNAc
# In short: as §1
# [14] = target: Neu5Ac(a2-3)Gal(b1-3)GalNAc
# In short: as §1
# [15] = target: Neu5Ac(a2-3)Gal(b1-3)GlcNAc(b1-3)Gal(b1-4)GlcNAc
# In short: as §1
# [16] = target: Neu5Ac(a2-3)Gal(b1-3)[Fuc(a1-4)]GlcNAc
# In short: as §1
# [17] = target: Neu5Ac(a2-3)Gal(b1-3)[Fuc(a1-4)]GlcNAc(b1-3)Gal(b1-4)[Fuc(a1-3)]GlcNAc
# In short: as §1
# [18] = target: Neu5Ac(a2-3)Gal(b1-3)[Neu5Ac(a2-6)]GalNAc
# In short: as §1
# [19] = target: Neu5Ac(a2-3)Gal(b1-4)GlcNAc(b1-3)Gal(b1-3)GlcNAc
# In short: as §1
# [20] = target: Neu5Ac(a2-3)Gal(b1-4)GlcNAc(b1-6)[Gal(b1-3)]GalNAc
# In short: as §1
# [21] = target: Neu5Ac(a2-3)Gal(b1-4)GlcNAc(b1-6)[Neu5Ac(a2-3)Gal(b1-3)]GalNAc
# In short: as §1
# Neu5Ac(a2-3)GalNAc = target: Neu5Ac(a2-3)GalNAc
# In short: as §1
binder,measurement,setting,value
"UEA-I (Ulex europaeus), P22972 (protein) SDDLSFKFKNFSQNGKDLSFQGDASVIETGVLQLNKVGNNLPDETGGIARYIAPIHIWNCNTGEVASFITSFSFFMETSANPKAATDGLTFFLAPPDSPLRRAGGYFGLFEDTKDNDSSYQTVAVEFDTIGSPVNFDDPGFPHIGIDVNRVKSINAERWNKRYGLNNVANVEIIYEASSKTLTASLTYPSDQTSISVTSIVDLKEILPEWVSVGFSGGTYIGRQATHEVLNWYFTSNLIN",glycan array binding signal (z-score),[1],-0.19
same,glycan array binding signal (z-score),Fuc(a1-2)Gal(b1-4)Glc,5.21
same,glycan array binding signal (z-score),Fuc(a1-2)Gal(b1-4)Glc6S,8.13
same,glycan array binding signal (z-score),Fuc(a1-2)Gal(b1-4)GlcNAc,6.42
same,glycan array binding signal (z-score),[2],6.86
same,glycan array binding signal (z-score),Fuc(a1-2)Gal6S(b1-4)Glc,4.06
same,glycan array binding signal (z-score),[3],8.02
same,glycan array binding signal (z-score),[4],5.33
same,glycan array binding signal (z-score),[5],-0.183
same,glycan array binding signal (z-score),[6],4.61
same,glycan array binding signal (z-score),Gal(a1-3)Gal(b1-3)GlcNAc,-0.18
same,glycan array binding signal (z-score),Gal(a1-3)Gal(b1-4)Glc,-0.172
same,glycan array binding signal (z-score),Gal(a1-3)Gal(b1-4)GlcNAc,-0.186
same,glycan array binding signal (z-score),[7],-0.17
same,glycan array binding signal (z-score),Gal(a1-4)Gal(b1-4)GlcNAc,-0.176
same,glycan array binding signal (z-score),Gal(a1-4)GlcNAc,-0.174
same,glycan array binding signal (z-score),[8],-0.175
same,glycan array binding signal (z-score),Gal3S6S(b1-4)GlcNAc6S,-0.174
same,glycan array binding signal (z-score),Gal6S(b1-4)GlcNAc,-0.188
same,glycan array binding signal (z-score),[9],-0.158
same,glycan array binding signal (z-score),GalNAc(b1-3)Gal,-0.18
same,glycan array binding signal (z-score),[10],-0.177
same,glycan array binding signal (z-score),Glc(b1-4)Glc,-0.178
same,glycan array binding signal (z-score),Glc(b1-6)Glc,-0.185
same,glycan array binding signal (z-score),[11],-0.175
same,glycan array binding signal (z-score),[12],-0.176
same,glycan array binding signal (z-score),[13],-0.186
same,glycan array binding signal (z-score),Kdn(a2-3)Gal(b1-4)GlcNAc,-0.185
same,glycan array binding signal (z-score),[14],-0.18
same,glycan array binding signal (z-score),[15],-0.182
same,glycan array binding signal (z-score),[16],-0.181
same,glycan array binding signal (z-score),[17],-0.186
same,glycan array binding signal (z-score),[18],-0.17
same,glycan array binding signal (z-score),[19],-0.178
same,glycan array binding signal (z-score),[20],-0.183
same,glycan array binding signal (z-score),[21],-0.179
same,glycan array binding signal (z-score),Neu5Ac(a2-3)GalNAc,-0.177
